Assay results published in PubChem BioAssay AID1671189 (National Center for Advancing Translational Sciences (NCATS), 2021).
“And” between values parts separate entries of the source, which are not always exact repeats. Identical values can stand only once. Among all 1,100 compounds or so, about 70 (6%) were called active. Inconclusive results (about 22%) are left out. The full list was thinned out, with actives kept by preference. A number with no mark means an inactive call. The call rests on the fitted dose curve; in most records, active means well fitted curve in the direction sought with a large enough effect; inconclusive means small, poorly fitted or top-dose-only effect, or another doubt; inactive means no such curve, though single readings can be large or run the other way.

What follows are molecules tested against Polyunsaturated fatty acid lipoxygenase ALOX12 (Homo sapiens) (UniProt P18054) (assay: Confirmatory qHTS assay for inhibitors of human arachidonate 12S-lipoxygenase (ALOX12): Round 2). Conditions: purified human 12-LOX, xylenol orange absorbance; series mostly up to 125 µM; activity change, negative = inhibition: at the top concentration.
Sequence of Polyunsaturated fatty acid lipoxygenase ALOX12 (Homo sapiens) (P18054 whole entry, looked up): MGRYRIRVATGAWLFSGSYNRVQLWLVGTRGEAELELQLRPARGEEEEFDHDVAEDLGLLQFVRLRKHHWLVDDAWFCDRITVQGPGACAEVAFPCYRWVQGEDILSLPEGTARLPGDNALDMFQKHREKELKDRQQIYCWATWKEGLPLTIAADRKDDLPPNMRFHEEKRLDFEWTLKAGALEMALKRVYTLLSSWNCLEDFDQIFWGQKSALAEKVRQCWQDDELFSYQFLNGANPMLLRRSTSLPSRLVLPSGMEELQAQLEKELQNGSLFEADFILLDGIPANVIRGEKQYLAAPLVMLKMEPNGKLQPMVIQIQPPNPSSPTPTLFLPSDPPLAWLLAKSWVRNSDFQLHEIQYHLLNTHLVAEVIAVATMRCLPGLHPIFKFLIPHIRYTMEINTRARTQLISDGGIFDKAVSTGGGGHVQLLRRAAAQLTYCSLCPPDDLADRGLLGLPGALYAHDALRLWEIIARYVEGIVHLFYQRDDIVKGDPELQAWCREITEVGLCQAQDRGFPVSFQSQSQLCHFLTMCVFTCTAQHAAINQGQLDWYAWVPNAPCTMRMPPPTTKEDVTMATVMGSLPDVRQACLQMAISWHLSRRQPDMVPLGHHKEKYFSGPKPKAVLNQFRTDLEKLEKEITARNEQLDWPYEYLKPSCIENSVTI
How it was run: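 Activity was measured as hydroperoxide formation via ferrous/xylenol orange, taking the 573 nm to 405 nm absorbance ratio. Reaction: 40 uM arachidonic acid, 30 min at room temperature, after 15 min compound preincubation with 150 nM enzyme, pH 7.0 Hepes buffer.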
On the % scale 0 is the no-effect control and ±100 the full control effect; potency means the concentration at half of the fitted maximal effect.

SMILES	activity change, negative = inhibition	Potency
O=C(Nc1ccccc1)O[C@@H]1CO[C@H]2[C@@H]1OC[C@@H]2n1nnnc1SCc1ccco1	-10.7% [at 64.5 µM]	
O=C1NCc2ccccc2CC12CCN(Cc1ccccc1Cl)C2 (stereo unspecified)	-22.5%	
CCC(=O)NC(c1cccs1)c1cc(Cl)c2cccnc2c1O (stereo unspecified)		1.93 µM (active) and 4.85 µM (active) and 2.43 µM (active)
COc1ccc(-c2cc(-c3cccc(CO)c3)cn3cncc23)cc1		28.2 µM (active)
Cc1cccc(-c2cnc3n[nH]c(-c4ccc5c(c4)OCO5)c3n2)c1	-11.5% [at 64.5 µM]	
Cc1cc(C(=O)NCc2ccc(F)cc2)c2c(C3CCNC3)noc2n1 (stereo unspecified)	-2.62%	
CC(C)(N)C(=O)N1CCCC(N2CCN(Cc3ccc4c(c3)OCO4)CC2)C1 (stereo unspecified)	-16% [at 64.5 µM]	
Cc1cc(C)c(CN2CCC3(Cc4ccccc4CNC3=O)C2)c(C)c1 (stereo unspecified)		0.879 µM (active)
CC(=O)NC(c1cccs1)c1cc(Br)c2cccnc2c1O (stereo unspecified)	6.7% [at 64.5 µM]	
CC(=O)N1CCC(C(=O)N2CCC3(CC2)NC(=O)N(c2cccc(Cl)c2)N3)CC1		12.6 µM (active)
O=C(c1ccc(Cl)cc1)N1CC2(CCCN(Cc3ccccn3)C2)Cc2ccccc21 (stereo unspecified)	-27.8%	
CC(=O)N1CCN(C(=O)CSCC(=O)O)C[C@H]1C(=O)N[C@H]1CCCNC1=O	-4.79% [at 64.5 µM]	
CCOCCCNc1ncnc2c1CN(C1CCCNCC1)C(=O)CN2C (stereo unspecified)	-3.49%	
O=C(NC1CCCCC1)O[C@@H]1CO[C@H]2[C@@H]1OC[C@@H]2n1nnnc1SCc1ccco1		7.08 µM (active)
CC(=O)N1CC2(CCCN(CC3CCCCC3)C2)Cc2ccccc21 (stereo unspecified)	-4.35%	
O=C(C1CCCC1)N1CC2(CCN(Cc3ccc(Cl)cc3)C2)Cc2ccccc21 (stereo unspecified)		6.22 µM (active)
O=C(NC1CCCCC1)N1Cc2[nH]cnc2C[C@H]1c1nc(-c2cccc([N+](=O)[O-])c2)no1		6.31 µM (active)
O=C(C1CCCC1)N1Cc2ccccc2CC2(CCN(Cc3cccnc3)C2)C1 (stereo unspecified)	-28.9%	
COc1ccc(CN2Cc3[nH]cnc3C[C@H]2C(=O)NCc2ccco2)cc1	-22.1%	
CCC(=O)NC(c1cc(Cl)c2cccnc2c1O)C1CC1 (stereo unspecified)		12.2 µM (active)
COCCNC(=O)c1cc(C)nc2onc(C3CCCNC3)c12 (stereo unspecified)	-16.4%	
CNc1nnc(-c2cccc3ccccc23)s1	1.24% [at 64.5 µM]	
CN1CC(=O)N(C2CCCNC2)Cc2c(NC3CCC3)ncnc21 (stereo unspecified)	-14.2%	

SMILES	activity change, negative = inhibition	Potency
CN1CCC2(Cc3ccccc3CN(C(=O)Cc3cccc(Cl)c3)C2)C1 (stereo unspecified)	-13.9%	
Cc1ccc(-c2ccccc2CN)c(C)c1	-9.84%	
CCC(=O)NC(c1cccs1)c1cc([N+](=O)[O-])c2cccnc2c1O (stereo unspecified)		6.11 µM (active)
C[C@]1(CO)[C@H]2Cc3sc(NC(=O)c4ccnc(Cl)c4)nc3[C@@H](CC(=O)O)[C@]2(C)CC[C@H]1O	-0.718% [at 64.5 µM]	
O=C(CCC[C@H]1NC[C@@H]2CC1CN(Cc1ccccc1)C2)NCc1ccc(F)cc1	-6.95% [at 64.5 µM]	
O=C(O)c1ccc(-c2cnccn2)cc1	-16.6% [at 233 µM]	
O=C(c1ccccn1)N1CCn2c(nn(-c3ccc(Cl)cc3)c2=O)C1	-8.97%	
O=C(OCC#CCSc1nnc(-c2cccc3ccccc23)o1)c1ccsc1	-10.6% [at 64.5 µM]	
O=C1CCN(C(=O)[C@@H]2CCCN2Cc2ccc(C(F)(F)F)cc2)CCCCCCN1	0.301% [at 64.5 µM]	
C[S+](=O)([O-])N1Cc2ccccc2OC2(CCN(C(=O)c3ccc(N)nc3)CC2)C1	-11.4%	
CCOc1ccc(CN2CCC3(Cc4ccccc4CNC3=O)C2)cc1 (stereo unspecified)	-18.2%	
CC(C)NC(=O)N1CCC2(CC1)CN(C(=O)Cc1c[nH]c3ccccc13)CCO2	-6.28%	
CC(C)C[C@@H](N)C(=O)O	-4.33%	
COc1ccc(CNc2ncnc3c2CN(C2CCNCC2)C(=O)CN3C)cc1	-18.4%	
O=C(c1ccccc1)N1CCn2c(nnc2C2CCNCC2)C1	-13.7%	
O=C(c1ccc(C(F)(F)F)cc1)N1CCC2(CC1)C(=NC1CCCCC1)NC(=O)N2c1cc(F)cc(F)c1	-16.1%	
O=c1[nH]c(C2CCCN(Cc3ccc(-c4cc(F)cc(F)c4)cc3)C2)nc2ccc(F)cc12 (stereo unspecified)	-20.1%	
CN1CC(=O)N(C2CCNCC2)Cc2c(NCCc3cccc(F)c3)ncnc21	-18.2%	
CCOc1cccc(CN2CCC3(Cc4ccccc4CNC3=O)C2)c1 (stereo unspecified)	-12.7%	
O=C1NC2(Cc3ccccc31)CN(C(=O)c1ccc3c(c1)OCO3)C2	-19.5%	
CNc1oc(-c2ccc(Cl)c(Cl)c2)nc1C#N	-1.38% [at 64.5 µM]	
Cc1cc(C(=O)NC2CCNCC2)c2c(C3CCNCC3)noc2n1	-7.39%	
O=C(c1cc(C2CC2)nc2onc(C3CCCN3)c12)N1CCC(F)CC1 (stereo unspecified)	-12.7%	

SMILES	activity change, negative = inhibition	Potency
N#Cc1ccc(CN2CCC3(CN[S+](=O)([O-])c4cnccc4O3)C2)cc1 (stereo unspecified)	-2.99%	
COc1ccccc1CNC(=O)Nc1cccs1		21.7 µM (active)
O=C1NCc2ccccc2CC12CCN(Cc1ccc(F)c(Cl)c1)CC2	-23.5%	
CCCc1nc(C)cc(N2CCC(NCCc3ccc(Cl)cc3)CC2)n1		2.24 µM (active)
COc1cccc(N2C(=O)NC(=NC3CCCCC3)C23CCCN(C(=O)c2ccccc2)C3)c1 (stereo unspecified)	-11.8%	
CC(C)C(=O)N1Cc2ccccc2CC2(CCCCN2CC2CCNC2)C1 (stereo unspecified)	-15.4%	
O=C1NCc2ccccc2CC12CCN(Cc1cc(O)cc(O)c1)C2 (stereo unspecified)	-15%	
O=[S+]([O-])(Nc1ccc(N2CCNCC2)cc1)c1ccc(NCc2ccc(Br)cc2O)cc1		21.7 µM (active)
c1ccc(NCCN2CCCC2)cc1	-22.6% [at 233 µM]	
CCC(=O)NC(c1ccco1)c1cc(Cl)c2cccnc2c1OC (stereo unspecified)	10.7% [at 64.5 µM]	
CN(C)CCCC(=O)N1Cc2ccccc2CC2(CCCCN2Cc2ccccc2)C1 (stereo unspecified)	-27.8%	
CC(=O)NC(c1ccco1)c1cc(Cl)c2cccnc2c1O (stereo unspecified)		4.85 µM (active)
O=C(c1ccc(C(F)(F)F)cc1)N1CCc2nc(C3CC3)nc(-c3ccc(Cl)cc3)c2C1	-19.2%	
COc1cccc(CNc2ccc([S+](=O)([O-])Nc3cc4ccccc4s3)cc2)c1O		19.3 µM (active)
O=C(c1ccccc1)N1CCn2c(nn(-c3cccc(Cl)c3)c2=O)C1	-29%	
C=CCn1cc(CN(Cc2ccco2)Cc2cccs2)c(C)n1		10 µM (active)
Cc1n[nH]c(C)c1CN1CCC2(CC1)CCN(C1CCOCC1)CC2CO (stereo unspecified)	6.52% [at 64.5 µM]	
c1cc(NCCN2CCCC2)ccn1	-4.41% [at 233 µM]	
Cc1ccc(CCN2CCCCC23Cc2ccccc2CN(C(=O)CCCC(=O)O)C3)cc1 (stereo unspecified)	-13.9%	
O=C1Nc2ccccc2CC12CN(CC1CCCC1)C2	13.7%	
CNCCN1C(=O)CC[C@H]2CN(C(=O)c3ccc(Cl)cn3)CC[C@H]21	-6.14% [at 64.5 µM]	
COc1ccc(N2CC3CCC(C2)N3C(C)=O)cc1	-16.6%	
CC(=O)NCCC(=O)N1Cc2ccccc2CC2(CCCN2CC2CCNCC2)C1 (stereo unspecified)	-18%	

SMILES	activity change, negative = inhibition	Potency
CCC(=O)N1Cc2ccccc2CC2(CCN(Cc3ccncc3)CC2)C1	1.87%	
CCCCNc1oc(-c2cccc3ccccc23)nc1C#N		19.3 µM (active)
C=CCNC(=O)[C@@H]1Cc2cn(CC#CC)c3cccc(c23)[C@H](CC(C)C)N1	24% [at 64.5 µM]	
NCc1ccccc1-c1ccc(O)cc1	-3.22%	
OC1(CN2CCN(c3nccs3)CC2)CCCNC1 (stereo unspecified)	-6.16% [at 64.5 µM]	
O=C1NCc2ccccc2CC12CCN(Cc1c(F)cccc1F)C2 (stereo unspecified)	-25.4%	
Nc1cc(-c2ccccc2)ccc1O		0.273 µM (active)
O=[S+]([O-])(c1ccccc1)N1CC(Oc2ccc(F)c(F)c2)C1	-14.7%	
CN1CC(=O)N(C2CCCNC2)Cc2c(NCC3CCCCCC3)ncnc21 (stereo unspecified)	-26.4%	
O=C1NCc2ccccc2CC12CCN(Cc1ccc(Cl)o1)C2 (stereo unspecified)	-14.1%	
CC(C)c1ccc(CNC(=O)C2CCN(c3cc(C(F)(F)F)ncn3)CC2)cc1	3.84% [at 64.5 µM]	
O=C(O)CCCC(=O)N1Cc2ccccc2CC2(CCCN2Cc2ccccc2)C1 (stereo unspecified)	-17.9%	
O=C(c1cc(-c2ccco2)nn1-c1cccc(Cl)c1)N1CCCCC1		9.68 µM (active)
CCCC(=O)N1Cc2ccccc2CC2(CCN(Cc3ccccc3)CC2)C1	-3.28%	
N[C@@H]1CC[C@H](C(=O)N2CCC(c3nccn3Cc3ccncc3)CC2)C1	-14.6% [at 64.5 µM]	
O=C(c1cc(C2CC2)nc2c1c(C1CCCN1)nn2-c1ccccc1)N1CCC(F)CC1 (stereo unspecified)	-14.7%	
O=C(c1ccc(Cl)cc1)N1CC2(CCCN(Cc3ccc(Cl)cc3)C2)Cc2ccccc21 (stereo unspecified)		4.94 µM (active)
CNc1oc(C2CCCC2)nc1C#N	18.7% [at 64.5 µM]	
Cn1nc(C2CCNC2)c2c(C(=O)NC3CC3)cc(C3CC3)nc21 (stereo unspecified)	-13.8%	
CC(=O)N1Cc2ccccc2OC2(CCN([S+](C)(=O)[O-])CC2)C1	-1.67%	
CCCCN1C(=O)[C@@H]2C[C@@H](O)CN2C2(CN(Cc3cnc[nH]3)C2)C1=O	16.1% [at 64.5 µM]	
CN1CC(=O)N(C2CNC2)Cc2c(NC3CC3)ncnc21	5.35%	
O=C1NC(=NC2CCCC2)C2(CCN(CC3CC3)C2)N1c1cccnc1 (stereo unspecified)	-8.29%	

SMILES	activity change, negative = inhibition	Potency
Nc1ccccc1CN1CCCC2(Cc3ccccc3CNC2=O)C1 (stereo unspecified)	-0.411%	
CCn1cc(-c2ccc(C)cc2)cc1C(=O)N1CCN(c2ccccn2)CC1	-19.2% [at 64.5 µM]	
COC(=O)[C@H](c1ccccc1Cl)N1CCc2sccc2C1	-3.69%	
CCC(C)Cn1c(/C=C/c2ccccc2)nc2ccccc21 (stereo unspecified)	-20.9%	
C[S+](=O)([O-])N1CC2(Cc3ccccc3NC2=O)C1	-1.61%	
COc1ccc(CNc2ncnc3c2CN(C2CCCNCC2)C(=O)CN3C)cc1 (stereo unspecified)	-4.88%	
NCc1ccc(-c2cccc(O)c2)cc1	-27.6%	
Cn1nc(C2CCNC2)c2c(C(=O)NCc3ccncc3)cc(C3CC3)nc21 (stereo unspecified)	-24.7%	
NCc1ccc(-c2cccc(Cl)c2)cc1	-14.7%	
CC(=O)NC(C)c1cc(F)c2cccnc2c1O (stereo unspecified)		17.2 µM (active)
O=C1NCc2ccccc2CC12CCN(Cc1ccc(Cl)cc1)CC2	-21.7%	
O=C1Nc2ccccc2CN(CC2CCCCC2)C12CCNCC2		49.4 µM (active)
COc1cccc(CC(=O)N2CC(CO)C3(CCNCC3)C2)c1 (stereo unspecified)	-11.8% [at 64.5 µM]	
CC1CCCN(c2ncnc3c2CN(C2CCCNCC2)C(=O)CN3C)C1 (stereo unspecified)	-9.31%	
CC(=O)NC1CC2(CCN(C(=O)Cc3c(C)noc3C)CC2)Oc2ccccc21 (stereo unspecified)	-16.9%	
O=C1NCc2ccccc2CC12CCN(Cc1cccc(Br)c1)C2 (stereo unspecified)	-17.3%	
CNC(C)c1cccc(OC)c1 (stereo unspecified)	-2.95% [at 233 µM]	
O=C1Nc2ccccc2CN(C/C=C/c2ccccc2)C12CCNC2 (stereo unspecified)	-25.1%	
O=c1n(-c2cccc(Cl)c2)nc2n1CCN([S+](=O)([O-])c1ccccc1)C2	-36%	
